Keap1-Nrf2 PPI: inhibitors of human Keap1-Nrf2 protein-protein interaction; Keap1 Kelch-Nrf2 peptide fluorescence polarization, 1536-well; inhibition, % at 9.4 µM; 0.15% of 340,000 active; AID 504523; in the data active means inhibition above about 12%;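 further: human Keap1 Kelch domain with fluorescein labeled Nrf2 9mer peptide probe; higher means more block of Keap1 binding to Nrf2 peptide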
GLD-1 RNA inh: GLD-1-TGE RNA interaction inhibition (C. elegans); Q17339; purified GLD-1 + fluorescein TGE RNA, fluorescence polarization; inhibition, % at 5.96 µM; 0.44% of 320,000 active;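 active means percent inhibition above a per-plate cutoff, the plate mean of test compounds plus 3 SD, cut at about 30% in these data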
Target sequence (Q17339 whole entry, looked up): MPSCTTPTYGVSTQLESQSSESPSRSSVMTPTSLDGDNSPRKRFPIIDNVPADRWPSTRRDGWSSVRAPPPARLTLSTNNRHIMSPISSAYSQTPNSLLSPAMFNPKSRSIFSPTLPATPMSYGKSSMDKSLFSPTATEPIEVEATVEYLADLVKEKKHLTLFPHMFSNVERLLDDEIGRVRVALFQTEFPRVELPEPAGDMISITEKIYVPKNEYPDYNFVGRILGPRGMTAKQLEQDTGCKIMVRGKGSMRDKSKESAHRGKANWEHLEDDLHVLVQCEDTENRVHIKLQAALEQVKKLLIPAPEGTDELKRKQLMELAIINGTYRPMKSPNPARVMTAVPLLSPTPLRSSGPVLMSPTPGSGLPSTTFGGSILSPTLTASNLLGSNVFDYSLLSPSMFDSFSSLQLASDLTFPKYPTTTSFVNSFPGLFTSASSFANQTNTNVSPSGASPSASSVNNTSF
LANA DNA inh: blocks KSHV LANA C-terminal domain binding to DNA; MBP-C-LANA/FAM-LBS DNA binding, fluorescence polarization; inhibition, % at 9 µM; 0.078% of 340,000 active;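 active means highest replicate inhibition at or above 60% at 9 µM, even if other replicates fall short; inactive means all replicates below 60% inhibition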
MCL1 BIM primary: disrupts human MCL1 binding to BIM-BH3 peptide; 0.68% of 320,000 active; inhibition, % at 10.9 µM; Q07820; AID 2057; GST-MCL1 / FITC-Bim-BH3 fluorescence polarization;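 active means inhibition above the mean inhibition of all tested compounds plus 3 SD, set per campaign, cut at about 40% in these data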;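 further: higher means more loss of mP so more displacement of Bim peptide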
eLon inh: E. coli protease La inhibition; P0A9M0; purified E. coli Lon protease, fluorescence polarization; inhibition, % at 7.94 µM; 0.42% of 360,000 active; AID 602123; in the data active means inhibition above about 13%, passing the limit was not always enough
BCLXL inh: inhibitors of human Bcl-xL | Q07817 | GST-Bcl-xL / FITC-Bim BH3 peptide fluorescence polarization | inhibition, % at 10.9 µM | 0.7% of 320,000 active | AID 2129;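 active means inhibition above the mean of all tested compounds plus 3 SD, cutoff set per campaign, cut at about 30% in these data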;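 further: inhibitors lower millipolarization by displacing the labeled peptide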
Target sequence (Q07817 whole entry, looked up): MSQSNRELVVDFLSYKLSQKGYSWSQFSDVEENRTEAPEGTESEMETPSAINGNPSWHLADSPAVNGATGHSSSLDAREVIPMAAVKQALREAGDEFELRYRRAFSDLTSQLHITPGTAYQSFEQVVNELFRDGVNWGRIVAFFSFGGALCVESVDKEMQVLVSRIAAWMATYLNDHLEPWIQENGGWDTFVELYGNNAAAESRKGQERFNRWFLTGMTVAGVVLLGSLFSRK
Of the large screens only hits and unclear results are named; the others gave an inactive call. Compounds with a hit are over-represented: about 1.3% of the library has one in this group of screens.

O=C(CN1C(=O)c2ccccc2S1(=O)=O)Nc1ncc(Cl)cc1Cl	GLD-1 RNA inh 57 (no result: MCL1 BIM primary, BCLXL inh)
CNc1oc(C)nc1S(=O)(=O)c1ccc(C)cc1	none
Nc1ccc(N(CCO)CCO)cc1	MCL1 BIM primary 43, BCLXL inh 42
CN1C(=O)N(C)C2C1NC(=O)N2C (stereo unspecified)	none
N#Cc1ccccc1CN1C(=O)S/C(=C/c2cccn2-c2ccc(C(=O)O)cc2)C1=O	none
Cc1cccn2c(=O)c3cc(C(=O)NCc4ccco4)c(=N)n(C4CCCC4)c3nc12	BCLXL inh 34
CN(C)CCN1CCN(C(c2cc3ccccc3o2)c2nnnn2C(C)(C)C)CC1 (stereo unspecified)	none (no result: Keap1-Nrf2 PPI, GLD-1 RNA inh, LANA DNA inh, MCL1 BIM primary, BCLXL inh)
Cc1nc(SCC(=O)Nc2ccc(CN3CCCC3)cc2)c2c(C)c(C)sc2n1	none
Cc1cc(O)c2c(c1)C(=O)[C@@]13Oc4c5c(c(O)c6c(O)cc(C)cc46)C(=O)C[C@H](O)[C@H]5[C@@H]1[C@@H](O)CC(=O)C3=C2O	eLon inh 20 (no result: GLD-1 RNA inh, MCL1 BIM primary, BCLXL inh)
Nc1c(N2CCCC2)cc(Cl)c2nonc12	BCLXL inh 50
COc1cc([C@@H]2[C@H]3CNCC=C3C(C#N)=C(N)C2(C#N)C#N)ccc1OC(C)C	none
Nc1c(N2CCOCC2)cc(Cl)c2nonc12	none
O=C(O)c1ccccc1-c1c2cc(I)c(=O)c(I)c-2oc2c(I)c(O)c(I)cc12	GLD-1 RNA inh 49, MCL1 BIM primary 115, BCLXL inh 110
COC(=O)CCC(=O)OC1(C)C(=O)C2=CN(Cc3ccccc3)C(c3ccc(OC)cc3)=CC2=C(Br)C1=O (stereo unspecified)	none
O=C(NCCOc1ccccc1)c1ccccc1SCC(=O)N1CCCC1	none
COC(=O)CCC(=O)OC1(C)C(=O)C2=CN(CCCOC(C)C)C(c3ccc(OC)cc3)=CC2=C(Br)C1=O (stereo unspecified)	MCL1 BIM primary 45, BCLXL inh 42
COC(=O)CCC(=O)OC1(C)C(=O)C2=CN(CC3CC3)C(c3ccc(OC)cc3)=CC2=C(Br)C1=O (stereo unspecified)	BCLXL inh 33
COc1ccc(-c2[nH]ncc2CNC(C)c2cn(C)nc2C)c(F)c1 (stereo unspecified)	BCLXL inh 68
O=C(O)c1ccc(CSc2nc3ccccc3c(=O)n2-c2ccccc2)cc1	Keap1-Nrf2 PPI 30
Nc1cccc2c1C(=O)N(CCOc1ccccc1F)C2=O	BCLXL inh 35
COc1ccccc1CN(C(=O)CCl)C(C(=O)NC1CCCCC1)c1ccncc1 (stereo unspecified)	eLon inh 25, BCLXL inh 30
CCCCN(C)c1c(C)nc2ccc(C(=O)NCc3ccc(OC)cc3)cn12	none (no result: Keap1-Nrf2 PPI, GLD-1 RNA inh, LANA DNA inh, MCL1 BIM primary, BCLXL inh)
CC1(C(=O)NC2CCCCCC2)CCN1C(=O)Cc1ccc(-c2ccccc2)cc1 (stereo unspecified)	none (no result: Keap1-Nrf2 PPI, GLD-1 RNA inh, LANA DNA inh, MCL1 BIM primary, BCLXL inh)
COC(=O)CCC(=O)OC1(C)C(=O)C2=CN(CC(C)C)C(c3ccc(OC)cc3)=CC2=C(Br)C1=O (stereo unspecified)	MCL1 BIM primary 46, BCLXL inh 43 (no result: Keap1-Nrf2 PPI, LANA DNA inh, eLon inh)
Cc1ccc(CN2CCN(c3cccc4[nH]ccc34)CC2)cc1	none
Cn1ccnc1Sc1nc2ccccc2nc1NS(=O)(=O)c1ccccc1	GLD-1 RNA inh 39, BCLXL inh 34
COc1ccc(C(=O)Nc2nnc(CC(=O)N/N=C/c3ccc(O)cc3O)s2)cc1	GLD-1 RNA inh 43
COC(=O)[C@@]12CCCCN1[C@H](c1ccc(SC3CCCCC3)cc1)[C@@H]1C(=O)N(C)C(=O)[C@@H]12	none
Cc1ccc(C)c(S(=O)(=O)Nc2cc(SCC(=O)O)c(O)c3ccccc23)c1	Keap1-Nrf2 PPI 61, eLon inh 34
C=CC1=C2C=C(C3CC3)N(CC3CC3)C=C2C(=O)C(C)(OC(=O)c2ccco2)C1=O (stereo unspecified)	none
COc1ccc(OC)c(NC(=O)C2CCN(S(=O)(=O)c3c(C)noc3C)CC2)c1	GLD-1 RNA inh 63
COC(=O)CCC(=O)OC1(C)C(=O)C2=CN(Cc3ccc(OC)cc3)C(c3ccc(OC)cc3)=CC2=C(Br)C1=O (stereo unspecified)	none
COC(=O)CCC(=O)OC1(C)C(=O)C=C2C=C(C3CC3)N(Cc3ccc(OC)cc3)C=C2C1=O (stereo unspecified)	BCLXL inh 37
CCS(=O)(=O)Nc1ccc2c(c1)OCO2	BCLXL inh 41
COc1ccccc1OCC(=O)Nc1sc2c(c1C(N)=O)CCC2	none (no result: MCL1 BIM primary, BCLXL inh)
O=C(O)CN1C(=O)/C(=C/C=C/c2ccccc2)SC1=S	none
COc1ccc(C2N(c3ccc(OC)cc3)C(=O)C3CCCN32)cc1 (stereo unspecified)	none
O=C(OC1CCOC1=O)C1CCN(S(=O)(=O)c2ccccc2)CC1 (stereo unspecified)	none
Cc1nc2ccc(S(=O)(=O)NCC(=O)NCCN3CCCCCC3)cc2s1	MCL1 BIM primary 42, BCLXL inh 41
Cc1cc2nc(-c3ccccc3)c(CC(C)(C)C)n2c(C)c1Br	none (no result: Keap1-Nrf2 PPI, GLD-1 RNA inh, LANA DNA inh, MCL1 BIM primary, BCLXL inh)
CC(OC(=O)c1ccc(Cl)c(S(=O)(=O)Nc2ccc(F)cc2)c1)C(=O)NC(N)=O (stereo unspecified)	none
Cc1nn(-c2ccc(Cl)cc2)c(NC(=O)C(C)C)c(-c2ccccc2)c1=O	none (no result: LANA DNA inh)
O=C(NN=Cc1ccc2c(c1)CCN2)c1cccs1	none (no result: Keap1-Nrf2 PPI, GLD-1 RNA inh, LANA DNA inh, MCL1 BIM primary, BCLXL inh)
O=C(COC(=O)c1ccccn1)Nc1ncc(C(F)(F)F)cc1Cl	none
O=C(Nc1ccccc1Cl)c1cc(C2CCCN(C(=O)C3CCCCC3)C2)on1 (stereo unspecified)	none (no result: Keap1-Nrf2 PPI, GLD-1 RNA inh, LANA DNA inh, MCL1 BIM primary, BCLXL inh)
CCN1/C(=C/C(C)=C/c2sc3ccccc3[n+]2CC)Sc2ccccc21	GLD-1 RNA inh active, BCLXL inh 33
COc1cc(OC)c2c(O)c3c(c(-c4c5c(c(O)c6c(OC)cc(OC)cc46)CO[C@@H](C)[C@H]5O)c2c1)[C@H](O)[C@H](C)OC3	MCL1 BIM primary 56
COc1ccc(NC(=O)c2cc3ccccc3o2)cn1	none
O=C(CN1CCN(CC(=O)Nc2ccccc2F)CC1)Nc1ccc2c(c1)OCCO2	none
CC(C)(C)OC(=O)N1CC=C2C(C#N)=C(N)C(C#N)(C#N)C(c3cccs3)C2C1 (stereo unspecified)	none
Cc1ccc(-n2c(SCC(N)=O)nnc2-c2ccc(S(=O)(=O)N3CCCCC3)cc2)c(C)c1	none
O=C(CCC(=O)c1cccs1)NCC(c1ccc(F)cc1)N1CCOCC1 (stereo unspecified)	none
N#Cc1ccc[n+](CC(=O)c2ccc(Cl)cc2)c1	BCLXL inh 33
Nn1c(SCC(=O)NC2CCCCCC2)nnc1-c1ccco1	none (no result: Keap1-Nrf2 PPI, GLD-1 RNA inh, LANA DNA inh, MCL1 BIM primary, BCLXL inh)
Cc1ccc(Nc2c([N+](=O)[O-])ccc3nonc23)c(C)c1	BCLXL inh 46
